This note sets out measurements from PubChem BioAssay (EPA / NIEHS).

Activity calls are given as the source filed them. How the source made its calls: active means hit-call score of the fitted dose curve at least 0.9, where 1 is the maximum; inactive means score below 0.9.

A short description of this assay: BSK_hDFCGF_SRB: Viability Assessment in the BioMAP Diversity Plus: hDFCGF Assay (AID 2283061). The note with it: primary human foreskin fibroblasts. The protocol:
BSK_hDFCGF is a cell-based, multiplexed-readout assay that uses foreskin fibroblast, a human skin primary cell, with measurements taken at 24 hours after chemical dosing in a 96-well plate.BSK_hDFCGF_SRB is an assay component measured in the BSK_hDFCGF assay. It measures 0.1% sulforhodamine related to cell death using Sulforhodamine staining technology.Data from the assay component BSK_hDFCGF_SRB was analyzed into 1 assay endpoint. This assay endpoint, BSK_hDFCGF_SRB, was analyzed with bidirectional fitting relative to DMSO as the negative control and baseline of activity. Using a type of viability reporter, gain or loss-of-signal activity can be used to understand changes in the signaling. Furthermore, this assay endpoint can be referred to as a primary readout, because this assay has produced multiple assay endpoints where this one serves a signaling function. To generalize the intended target to other relatable targets, this assay endpoint is annotated to the cell morphology intended target family, where the subfamily is cell conformation.
The levels of cell surface (or secreted, indicated by the prefix "s") biomarker endpoints were measured by ELISA. Overt cytotoxicity to cells in confluent adherent cultures (all systems other than the BT system) was assessed by measuring total protein levels using sulforhodamine B (SRB) staining in parallel cultures at the time of biomarker measurements, indicated as SRB endpoints. For proliferation assays for adherent cell types, individual cell types are cultured at sub-confluence and relative cell numbers quantified by SRB staining at time points optimized for each system (48 h: 3C and CASM3C systems; 72 h: BT and HDF3CGF systems; 96 h: SAg system). SRB was performed by staining cells with 0.1% SRB after fixation with 10% TCA and reading wells at 560 nm.Viability and proliferation of PBMC (T cells) was quantified by Alamar Blue reduction for the SAg and BT systems. For PBMC viability (referred to as PBMC Cytotoxicity within the assay endpoint names), cells were plated (75,000/well in a 96-well plate) and then chemical samples added for 1 h before addition of activators, SEB and TSST-1 (20 ng/mL final concentration each). Cells were incubated for 90 h. Then, Alamar Blue (20 uL/well) (Invitrogen, Cat DAL1100) was added for 6 h, and the plates were read with a fluorescence microplate reader at 546/580 nm (excitation/emission). For PBMC proliferation, cells were plated and activated as above but incubated for only 16 h prior to addition of Alamar Blue. Plates were read after 6 h.
With `OCC(F)(F)OC(F)(F)C(F)(F)OC(F)(F)C(F)(F)OC(F)(F)F`, the result was inactive.

On to `CN(C)C(=O)Cl`, for which the result was inactive.

For orientation: AC50 means the concentration at which the activity in the assay is half-maximal. `ClC1=C(Cl)C2(Cl)C3C(Cl)C(Cl)CC3C1(Cl)C2(Cl)Cl` (stereo not given): the AC50 was 7.71 µM (active).

For the compound `O=P(OCC(Br)CBr)(OCC(Br)CBr)OCC(Br)CBr` (stereo not given), the outcome was inactive.

As for `CSC(C)(C)C=NO`, the result was inactive.

Regarding `CC(C)(C)c1ccccc1OP(=O)(Oc1ccccc1)Oc1ccccc1`, the AC50 is 25 µM (active).

As to `O=[N+]([O-])c1ccccc1`, the result was inactive.

For the compound `c1ccc2c(c1)Nc1ccccc1S2`, the outcome was inactive.

Regarding `Cc1ccc([N+](=O)[O-])cc1C`, the outcome was inactive.

`O=C(O)C1C(C(=O)O)C2(Cl)C(Cl)=C(Cl)C1(Cl)C2(Cl)Cl` (stereo not given): the outcome was inactive.

As to `O=C(O)C(F)(F)C(F)(F)C(=O)O`, the result was inactive.

In the case of `Nc1ccc([N+](=O)[O-])cc1Cl`, the outcome was inactive.

Regarding `CC(Cl)(Cl)C(=O)O`, the outcome was inactive.

On to `CCOP(=S)(OCC)SCn1nnc2ccccc2c1=O`, for which the result was inactive.

For the compound `CCC1(c2ccccc2)C(=O)N=C(O)NC1=O` (stereo not given), the outcome was inactive.

For `CC(Cl)CN(C)C` (stereo not given), the outcome was inactive.

For the compound `CC(O)C(F)(F)C(F)(F)F` (stereo not given), the result was inactive.

On to `O=C(O)C=CC(F)(C(F)(F)F)C(F)(F)F`, for which the outcome was inactive.

On to `O=S(=O)(F)C(F)(F)C(F)(F)C(F)(F)C(F)(F)C(F)(F)C(F)(F)C(F)(F)C(F)(F)F`, for which the outcome was inactive.

Take `c1nc[nH]n1`: the outcome was inactive.

Turning to `CC(C)(C)c1ccc(O)cc1`, the result was inactive.

As to `CC(Cc1ccc(OCC(=O)O)cc1)NCC(O)c1csc(C(F)(F)F)n1` (stereo not given), the outcome was inactive.

For `CCOP(=S)(S)OCC`, the result was inactive.

For the compound `COP(=O)(CCC(=O)NCO)OC`, the outcome was inactive.

`CCCCc1ccccc1`: the outcome was inactive.

With `CC(C)Nc1ccc(Nc2ccccc2)cc1`, the AC50 is 6.01 µM (active).

Turning to `O=P(Oc1ccccc1)(Oc1ccccc1)Oc1ccccc1`, the result was inactive.

`FC(F)(F)C(F)(C(F)(F)F)C(F)(F)C(F)(F)CC1CO1` (stereo not given): the result was inactive.

Take `CCCCN(CCCC)SN(C)C(=O)Oc1cccc2c1OC(C)(C)C2`: the AC50 was 9.64 µM (active).

On to `N#Cc1cc([N+](=O)[O-])ccc1N`, for which the result was inactive.

As to `CCCCCCCc1ccc(O)cc1`, the AC50 was 30 µM (active).

As for `Cc1ccc2c(c1N)C(=O)c1ccccc1C2=O`, the result was inactive.

Take `O=S1(=O)OCC2C(CO1)C1(Cl)C(Cl)=C(Cl)C2(Cl)C1(Cl)Cl` (stereo not given): the outcome was inactive.

For the compound `C=CC(=O)OCC(CC)(COC(=O)C=C)COC(=O)C=C`, the concentration at half-maximal activity (AC50) is 1.32 µM (active).

Turning to `c1cc2c3c(cccc3c1)CC2`, the result was inactive.

As for `ClC(Cl)c1ccccc1`, the outcome was inactive.

Turning to `ClC(Cl)=C(c1ccc(Cl)cc1)c1ccccc1Cl`, the AC50 is 3.51 µM (active).

For the compound `O=c1ssc(Cl)c1Cl`, the AC50 was 2.71 µM (active).

For the compound `COP(=O)(O)OC`, the result was inactive.

As to `CCOP(=S)(OCC)SCS(=O)(=O)CC`, the outcome was inactive.
